# Results: PubChem BioAssay (NCI)
# Values joined by “and” are separate entries in the source; they are usually repeats but may differ in a detail not shown here. Equal values may be shown once. About 83,000 compounds went through this panel and 20% of them were active in at least one assay; those are over-represented in the sample as a whole.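 The test compound was applied at a single concentration to cells in 96-well plates for 48 hours, and percent growth was recorded.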 Active and inactive are the calls of the source.
# Test system: MDA-MB-468 breast
# Experiment: NCI-60 one-dose screen, 48 h (100 = growth as untreated, 0 = no growth, -100 = all killed)
# Settings: 10 µM unless noted
# Method: Growth inhibition of the MDA-MB-468 human Breast tumor cell line is measured as a screen for anti-cancer activity. Cells are grown in 96 well plates and exposed to the test compound for 48 hours. Compounds are tested at a single concentration, which is 10^-5 M for most compounds. The reported endpoint is percent growth (GI% or GIPRCNT), where numbers from 0 - 100% represent growth inhibition, and numbers from -100% - 0 represent cell death. For example, a value of 40 represents 60% growth inhibition. A value of 0 means no net growth occurred over the course of the experiment. A value of -40 indicates 40% of cells at the beginning of the experiment died by the end of the experiment. A value of -100 means all cells are dead at the end of the experiment.
# NCI-60 Human Tumor Cell Lines Screen was performed using the standard one-dose NCI protocol, which is described in more detail at https://dtp.cancer.gov/discovery_development/nci-60/default.htm.
# Compounds with GIPRCNT values below 10 were considered active. Activity score was based on GIPRCNT using the following formula: […]
# Score is 0 for GIPRCNT values of 100 or above, 50 for GIPRCNT values of 0, and 100 for GIPRCNT values of -100.
row,Structure (SMILES),growth
1,C[C@H](O)CCC(=O)c1ccoc1,98.7% (inactive)
2,CCOC(=O)C(NC(=O)C(Cc1ccc(N(CCCl)CCCl)cc1)NC(C)=O)C(C)C (stereo not given),92.3% (inactive)
3,NC(=O)c1c(Br)c(Br)c(Br)c(Br)c1C(=O)O (tested in a mixture with another compound),93.7% (inactive) and 101% (inactive)
4,COc1cc(/C=C/[N+](=O)[O-])cc(Br)c1OC,-34.7% (active)
5,Nc1c(Br)cc([N+](=O)[O-])cc1[N+](=O)[O-],95.5% (inactive)
6,CCOC(=O)/C(C#N)=C/c1ccc(N(CCCl)CCCl)cc1,64.2% (inactive)
7,CCc1ccccc1[C@@H]1C[C@]2(C)CCO[C@@H]2OO1,102% (inactive)
8,CCCCNC(c1ccc(Cl)cc1)C(O)c1ccc(Cl)cc1 (stereo not given),-14.6% (active)
9,COC1OC(CO)C(O)C(O)[CH]1[Hg][O]C(C)=O (stereo not given),72.2% (inactive)
10,O=NNc1ccccn1,78.5% (inactive)
11,CO[C@H]1[C@H](O[C@@H]2C[C@@H]3C/C=C/C(=O)O[C@@H](CO)C[C@H](O)[C@@H]4C[C@H](C)[C@H](C/C=C\C=C\[C@H](C)C[C@H](C2)O3)O4)O[C@@H](C)[C@H](O)[C@H]1O,-4.8% (active)
12,CCOP(=O)(OCC)C(=O)N(CC)CC,90.3% (inactive)
13,CCC1CN1P(=O)(OCCOC)N1CC1CC (stereo not given),110% (inactive)
14,C/C=C(/C)C(=O)O[C@H]1CC[C@@]2(C)[C@@H]3CC[C@H]4[C@]5(O)C[C@H](O)[C@@]6(O)[C@@H](CN7C[C@@H](C)CC[C@H]7[C@@]6(C)O)[C@]5(O)C[C@@]42O[C@@]13O,106% (inactive)
15,COC(=O)[C@@H](C)C[C@H](Cc1ccccc1)NC(=O)c1csc([C@@H](C[C@H](C(C)C)N(C)C(=O)[C@@H](NC(=O)[C@H]2CCCCN2C)C2CCCCC2)OC(C)=O)n1,-8.49% (active)
16,COc1ccc(C(c2ccc(OC)cc2)C(Cl)(Cl)Cl)cc1,18% (inactive)
17,COC1CC2C=C(C)/C=C/C=C/C(=O)NC(c3ccccc3)C/C=C/CCC(O)CC(=O)C2=C1O (stereo not given),-50.7% (active)
18,CC(=O)O[C@H]1C(=O)[C@@]2(C)[C@H]([C@H](OC(=O)c3ccccc3)[C@]3(O)C[C@H](OC(=O)[C@H](OC(=O)OCC4COC(C)(C)O4)[C@@H](NC(=O)c4ccccc4)c4ccccc4)C(C)=C1C3(C)C)[C@]1(OC(C)=O)CO[C@@H]1C[C@@H]2O (stereo not given in full),2.65% (active)
19,ClCCN(CCCl)c1ccc(C=NCCc2c[nH]c3ccccc23)cc1,-16.7% (active)
20,CC1(C)N=C(N)N=C(N)N1c1ccc(OCCCCNC(=O)c2ccc(S(=O)(=O)F)cc2)c(Cl)c1,64.7% (inactive)

row,Structure (SMILES),growth
1,COc1cc(OC)c(S(=O)(=O)N(CCCl)CCCl)cc1C(=O)/C=C/c1cc(OC)c(OC)c(OC)c1,-40.5% (active)
2,CC1(C)N=C(N)N=C(N)N1c1ccc(CCCCc2ccc(S(=O)(=O)F)cc2)c(Cl)c1,7.5% (active)
3,C=CC(O)CN1CC1CC (stereo not given),105% (inactive)
4,CCOP(=O)(OCC)Oc1ccc(Sc2ccc(OP(=O)(OCC)OCC)cc2)cc1,107% (inactive)
5,COc1cc(C2CC(=O)Nc3nc(N)[se]c32)cc(OC)c1OC (stereo not given),99.3% (inactive)
6,CC(=O)O[C@H](C[C@H](C(C)C)N(C)C(=O)[C@@H](NC(=O)[C@H]1CCCCN1C)C(C)C)c1nc(C(=O)N[C@@H](Cc2ccccc2)C[C@H](C)C(=O)O)c(C(C)C)s1,19.8% (inactive)
7,COCCOCCOCCOc1ccc(-n2cc(CCCN(CCNc3ccnc4cc(Cl)ccc34)C(=O)CCC(=O)O[C@@H]3O[C@@H]4OC5(C)CC[C@H]6[C@H](C)CC[C@@H]([C@H]3C)[C@@]46OO5)nn2)cc1,44.9% (inactive)
8,C#CCCCN(CCNc1ccnc2cc(Cl)ccc12)C(=O)CCC(=O)O[C@@H]1O[C@@H]2OC3(C)CC[C@H]4[C@H](C)CC[C@@H]([C@H]1C)[C@@]24OO3,-3.36% (active)
9,COc1cc(/C=C\[N+](=O)[O-])ccc1O,4.87% (active) and 65.1% (inactive)
10,NCCc1ccc(OCc2ccccc2)c(OCc2ccccc2)c1,48.5% (inactive)
11,CC(/C=N/N=C(N)N)=N/N=C(N)N,93.9% (inactive)
12,Cc1ccc(S(=O)(=O)C(Cl)(Cl)Cl)cc1,99.8% (inactive)
13,CCCCCCCCCCCCCCCCCCn1cc[n+](C)c1,-42.3% (active) and -20.4% (active)
14,Cc1ccccc1NC(=NCCCN1CC1)Nc1ccccc1C,54.7% (inactive)
15,COc1ccc(N(CC(=O)NCCC[Te]c2ccccc2)C(=O)CNC(=O)OC(C)(C)C)cc1,92.6% (inactive)
16,CC1(C)N=C(N)N=C(N)N1c1ccc(CCC(=O)Nc2ccc(S(=O)(=O)F)cc2)cc1,46.3% (inactive)
17,CCC(C)(C)[C@H](NC(=O)[C@H]1CCCCN1C)C(=O)N(C)[C@H](C[C@@H](OC(C)=O)c1nc(C(=O)N[C@@H](Cc2ccccc2)C[C@H](C)C(=O)O)cs1)C(C)C,7.54% (active)
18,Oc1ccc2c3c1O[C@H]1c4[nH]c5ccccc5c4C[C@@]4(O)C(C2)N(CC2CC2)CC[C@]314,90.5% (inactive)
19,N#CCCNc1ccccc1,108% (inactive)
20,[O]=[Sn]([CH]1CCCCC1)[CH]1CCCCC1,-92.2% (active)
